The values below come from PubChem BioAssay AID1259421 (Broad Institute, 2018).

Where “and” joins values, the source holds several entries; their conditions need not be identical. Identical values can stand only once. Out of some 6,400 compounds screened, about 610 (9.5%) were called active. This is one part of a sample in which actives are shown more often than they occur. No stated cut-off is given here; in the data, active means activity change below about -70%; inconclusive means no clear call, values can overlap the other calls; inactive means above that. Some compounds were tested as several samples or in several runs, with calls that do not always agree. *1 amine or outer side, *2 acyl side, *3 side chain or, on linkers, in order; H or OH if unused. Where a SMILES comes first, the peptide text is derived from it. Bridges are numbered along the chain shown (N, C = ends). [ ]: non-standard residue; d: D form. The star is where a group is joined. ξ: configuration not given here. pTerphenylCO(4''-OnC5H11) = CCCCCOc1ccc(-c2ccc(-c3ccc(C(=O)*)cc3)cc2)cc1; ξOrn(4,5-diOH) = O=C(C(CC(O)C(O)N[*:3])N[*:1])[*:2]; ξhTyr(βξ-OH,γξ-OH) = NC(C(=O)O)C(O)C(O)c1ccc(O)cc1; ξPro(3ξ-OH,4ξ-Me) = CC1CNC(C(=O)O)C1O; Heptanoyl(6-Me) = CC(C)CCCCC(=O)*; Hyp = O=C(O)[CH]1C[CH](O)CN1; ξDab = NCCC(N)C(=O)O; ξT = CC(O)C(N)C(=O)O

The assay in a line: Toxoplasma gondii ME49Luc growth in HeLa cells, luciferase, no IFN-y, primary screen (AID 1259421). The conditions noted are these: T. gondii ME49Luc in HeLa, 72 h, stronger effect = lower value, concentration not given here.
For `O=C1c2ccccc2C(Cc2ccnc(F)c2)(Cc2ccnc(F)c2)c2ccccc21`, the activity change, negative = inhibition is 21.9% (inactive) and 12.1% (inactive). As for `C[C@@H]1C(=O)O[C@H]2CC34[C@H]5C[C@@H](C(C)(C)C)[C@]36[C@@H](OC(=O)[C@@H]6O)O[C@@]4(C(=O)O5)[C@]21O` (stereo partly drawn), the figure is 5.52% (inactive). Next, `Cc1cc(OCCN2CCOCC2)nn1-c1ccc2ccccc2c1`: 13.6% (inactive).

Take `COC(=O)C1=C(C)NC(C)=C(C(=O)OCCCN2CCC(c3ccccc3)(c3ccccc3)CC2)[C@@H]1c1cccc([N+](=O)[O-])c1`: the activity change, negative = inhibition was -76.4% (active) and -90.4% (active). As for `O=C1c2cccc(O)c2C(=O)c2c(O)cccc21`, the figure is 3.71% (inactive) and 0.722% (inactive); as for `CCn1c(=O)[nH]c2cc(Cl)c(Cl)cc21`, -80.8% (active) and -78.6% (active); as for `O=P(O)(O)OC(CO)CO`, 38% (inactive). Next, `COc1ccc(NC(=O)c2ccc(-c3ccc(-c4noc(C)n4)cc3C)cc2)cc1OCCN(C)C`: -53.8% (inactive) and -87.8% (active); `O=P(O)(O)C(Sc1ccc(Cl)cc1)P(=O)(O)O`: 5.32% (inactive) and -0.0921% (inactive). As for `NS(=O)(=O)c1cccc2c1c([N+](=O)[O-])cc1[nH]c(=O)c(=O)[nH]c12`, the figure is 4.26% (inactive) and 1.99% (inactive) and 17.2% (inactive); as for `CCOC(=O)NCC(Cc1ccc(OCCc2nc(-c3ccccc3)oc2C)cc1)N/C(C)=C/C(=O)c1ccc(C(F)(F)F)cc1` (stereo not drawn), -49.9% (inactive); as for `CNCCCCOc1ccccc1Cc1ccccc1`, 17.6% (inactive) and 22% (inactive).

Take `CCCCS(=N)(=O)CC[C@H](N)C(=O)O` (stereo partly drawn): the activity change, negative = inhibition was 0.306% (inactive). As for `CC(O)CCCCn1c(=O)c2c(ncn2C)n(C)c1=O` (stereo not drawn), the activity change, negative = inhibition is -6.61% (inactive).

`O=C(Nc1ccccc1)c1ccccc1O`: the activity change, negative = inhibition was 110% (inactive) and 0.394% (inactive). Next, `Nc1c(Br)cc(Br)cc1CNC1CCC(O)CC1` (stereo not drawn): 2.89% (inactive) and 3.02% (inactive); `CCCCCCCCCCCCCCCC[N+](C)(C)Cc1ccccc1`: -3.66% (inactive); `O=c1cc(-c2ccc(O)cc2)oc2cc(O[C@@H]3O[C@H](CO)[C@@H](O)[C@H](O)[C@H]3O[C@@H]3OC[C@](O)(CO)[C@H]3O)cc(O)c12`: -2.43% (inactive). As for `CS(=O)(=O)c1ccc(-c2nc(-c3ccc(F)cc3)c(-c3ccncc3)[nH]2)cc1`, the figure is -5.72% (inactive). As for `COC(=O)C[C@H]1C(C)(C)C(=O)[C@@H]2CC3=C(CC[C@]4(C)C3=CC(=O)O[C@H]4c3ccoc3)[C@@]1(C)C2=O`, the figure is 16.4% (inactive).

`CCOC(CN1CCN(CC(C)C(=O)c2ccccc2)CC1)c1ccccc1` (stereo not drawn): the activity change, negative = inhibition was 31.9% (inactive).

For the compound `COc1ccc(Nc2ccn(-c3ccccc3)n2)cc1`, the activity change, negative = inhibition was 404% (inactive). Next, `CCN1/C(=C/C(C)=O)Sc2ccc(OC)cc21`: 21% (inactive); `CCCCCOc1ccc(-c2ccc(-c3ccc(C(=O)NC4CC(O)C(O)NC(=O)C5C(O)C(C)CN5C(=O)C(C(C)O)NC(=O)C(C(O)C(O)c5ccc(O)cc5)NC(=O)C5CC(O)CN5C(=O)C(C(C)O)NC4=O)cc3)cc2)cc1` (stereo not drawn) ({pTerphenylCO(4''-OnC5H11)}-[ξOrn(4,5-diOH)]T[Hyp][ξhTyr(βξ-OH,γξ-OH)]T[ξPro(3ξ-OH,4ξ-Me)]; lactam 1-C; configuration not given here): -6.09% (inactive).

On to `CN1CCN(C(=O)c2nc3ccc(Cl)cc3[nH]2)CC1`, for which the activity change, negative = inhibition is 1.51% (inactive) and 15.6% (inactive). Next, `COc1cc(OC)c(C(C)=O)c(O)c1C`: 2.79% (inactive); `O=[N+]([O-])c1cc(Cl)ccc1S(=O)(=O)N1CCN(Cc2ccccc2)CC1`: 26.6% (inactive); `CC(C)C1C(=O)N(S(C)(=O)=O)[C@@H]2CCN(C(=O)/C=C/CN3CCCCC3)[C@@H]12` (stereo partly drawn): 12% (inactive). Next, `CC1(C)C(=O)N=C2c3ccccc3C(=O)C(=O)C21` (stereo not drawn): -89.1% (active); `CC(C)CCCCC(=O)NC(CCN)C(=O)NC(C(=O)NC(CCN)C(=O)NC1CCNC(=O)C(C(C)O)NC(=O)C(CCN)NC(=O)C(CCN)NC(=O)[C@H](CC(C)C)NC(=O)[C@@H](CC(C)C)NC(=O)C(CCN)NC1=O)C(C)O` (stereo partly drawn) ({Heptanoyl(6-Me)}-[ξDab][ξT][ξDab][ξDab][ξDab][dL]L[ξDab][ξDab][ξT]; lactam 4-C): 5.64% (inactive); `NC(=O)C1CCCN1C(=O)C(Cc1cnc[nH]1)NC(=O)C1CCC(=O)N1` (stereo not drawn): 2.14% (inactive).

For `CCCCc1nc2ccn(CC(=O)N(C)C)c(=O)c2n1Cc1ccc(-c2ccccc2-c2nn[nH]n2)cc1`, the activity change, negative = inhibition was 18.6% (inactive) and -0.527% (inactive). Take `COc1cccc2c1C(=O)c1c(O)c3c(c(O)c1C2=O)C[C@@](O)(C(C)=O)C[C@@H]3O[C@H]1C[C@H](N)[C@H](O)[C@H](C)O1`: the activity change, negative = inhibition was -66.8% (inactive) and -6.1% (inactive) and -91.6% (active). As for `CC(=O)SCCC(=O)N1C(C)CCCC1C(=O)O` (stereo not drawn), the figure is 20.2% (inactive); as for `NC(=O)CCCCn1ccc(NC(N)=NCC(F)(F)F)n1`, 4.57% (inactive) and 3.01% (inactive); as for `C[N@+]12CCCC[C@@H]1CCC(=C(c1cccs1)c1cccs1)C2`, 13.6% (inactive). As to `CCN(CC)CCOCCOC(=O)C(CC)(CC)c1ccccc1`, the activity change, negative = inhibition is 22.3% (inactive). In the case of `C=C1c2c(Cl)ccc(O)c2C(=O)C2C(=O)[C@]3(O)C(=O)C(C(N)=O)C(=O)[C@@H](N(C)C)[C@@H]3[C@@H](O)[C@H]12` (stereo partly drawn), the activity change, negative = inhibition is -9.94% (inactive) and 7.28% (inactive). Next, `C=C1c2cccc(O)c2C(=O)C2C(=O)[C@]3(O)C(=O)C(C(N)=O)C(=O)[C@@H](N(C)C)[C@@H]3[C@@H](O)[C@H]12` (stereo partly drawn): -67.5% (inactive) and 19% (inactive); `CC(C)C1CCC(C(=O)N[C@@H](Cc2ccccc2)C(=O)O)CC1` (stereo partly drawn): -3.8% (inactive). Next, `CC(=O)NC(Cc1c[nH]c2ccccc12)C(=O)OCc1cc(C(F)(F)F)cc(C(F)(F)F)c1` (stereo not drawn): -1.95% (inactive); `Clc1ccc(CCC(Cn2ccnc2)Sc2c(Cl)cccc2Cl)cc1` (stereo not drawn): -83.9% (active) and -87.7% (active); `COC(=O)[C@@]1(C)CCC[C@]2(C)c3ccc(O)c(C(C)C)c3CCC12` (stereo partly drawn): -72.7% (active). As for `O=c1[nH]c(=O)n([C@H]2CCCO2)cc1F`, the figure is -87.1% (active) and -73.6% (active); as for `Cc1ccc2c(=O)c3cccc(CC(=O)O)c3oc2c1C`, 9.87% (inactive); as for `CC(C)(C)c1cc(O)c(C(C)(C)C)cc1O`, 7.89% (inactive).

Take `FC(F)(F)c1cc(CO[C@H]2CCCN[C@H]2c2ccccc2)cc(C(F)(F)F)c1`: the activity change, negative = inhibition was -9.54% (inactive) and -89.9% (active).

Turning to `CCCCCCCCCCCC[N+](C)(C)CCOc1ccccc1`, the activity change, negative = inhibition is 14.1% (inactive). Next, `CN[C@H](CNC(=O)N1CCC[C@@H]([C@@H](OCCNC(=O)OC)c2cccc(Cl)c2)C1)C[C@H]1CCCOC1`: 7.28% (inactive). Next, `N#CC(C#N)Cc1ccc(O)cc1`: 0.596% (inactive); `COc1cc(OC)c(-c2c(OC)cc(OC)cc2OC)c(OC)c1`: -0.897% (inactive); `COc1ncnc(N)c1OC`: 8.31% (inactive).

On to `Cc1nn(-c2ccccc2)c(C)c1/C=N/N1CCN(Cc2ccccc2)CC1`, for which the activity change, negative = inhibition is 7.74% (inactive) and 0.523% (inactive). As for `Cc1nnc(-c2ccc3occ(-c4ccc(S(C)=O)cc4)c3c2)o1` (stereo not drawn), the figure is 1.22% (inactive); as for `C[C@@H]1CC2C3CCC4=CC(=O)C=C[C@]4(C)[C@@]3(F)[C@@H](O)C[C@]2(C)[C@H]1C(=O)CO` (stereo partly drawn), -13.5% (inactive) and -8.09% (inactive). As for `CC(=O)O[C@]1(C(C)=O)CC[C@H]2[C@@H]3C=C(C)C4=CC(=O)CC[C@@H]4[C@H]3CC[C@@]21C`, the figure is 8.45% (inactive); as for `O=C(O)c1ccc2c(c1)OCO2`, 16% (inactive). As for `O=C(Nc1cc2cc[nH]c2cn1)c1ccccc1`, the figure is -32.1% (inactive); as for `O=c1[nH]c(-c2ccc(C(F)(F)F)cc2)nc2c1CSCC2`, 29.4% (inactive); as for `O=c1[nH]c2cc(Cl)c(Cl)cc2[nH]c1=O`, -86.2% (active). With `CC1=CC2C(CC1=O)C(C)=CCC2C(C)C` (stereo not drawn), the activity change, negative = inhibition is 4.22% (inactive).

Take `NC1=NCN([C@H]2C[C@@H](O)[C@@H](CO)O2)C(=O)N1`: the activity change, negative = inhibition was 13.9% (inactive). As for `Nc1nccc(Oc2ccc(NC(=O)c3c[nH]cc(-c4ccc(F)cc4)c3=O)cc2F)c1Cl`, the figure is -76.8% (active); as for `NCCCCCc1cnc[nH]1`, 11% (inactive); as for `CS(=O)(=O)c1ccc(C(=O)Nc2ccc(Cl)c(-c3ccccn3)c2)c(Cl)c1`, 19.4% (inactive). With `CCN(CC)CC1CCN(c2ncc3ncnc(Nc4ccc(F)c(Cl)c4)c3n2)CC1`, the activity change, negative = inhibition is -13.4% (inactive) and 3.34% (inactive). As for `COc1cc([C@@H]2c3cc4c(cc3C(O[C@@H]3O[C@@H]5CO[C@@H](c6cccs6)OC5[C@H](O)[C@H]3O)C3COC(=O)[C@@H]32)OCO4)cc(OC)c1O` (stereo partly drawn), the figure is -79.4% (active); as for `CC(C)OC(=O)c1cn(Cc2c(F)cccc2F)c2sc(-c3ccc(NC(=O)C(C)C)cc3)c(CN(C)Cc3ccccc3)c2c1=O`, -80.6% (active).
